# PubChem BioAssay (NCATS)
# Results filed as inconclusive are left out. Active and inactive are the calls of the source. Calls come from the whole dose curve; as a rule, active = well fitted cell-killing curve with a large enough effect; inconclusive = small, poorly fitted or top-dose-only effect, or effect the other way; inactive = no such curve, though single readings can be large or run the other way.
# Assay: Quantitative High-Throughput drug screen in 47 multiple myeloma cell lines against the NCATS MIPE library collection: OPM1_PLB cell viability assay (AID 1918989); note: nearly all actives have a fitted effect of over 40% in size
# Conditions: CellTiter-Glo, 48 h; series mostly up to 45.8 µM
# From the text: PI: Beverly A. Mock Ph.D.
# Laboratory of Cancer Biology and Genetics,
# Center for Cancer Research, National Cancer Institute,
# National Institute of Health, Bethesda, Maryland
# Drug resistance and disease progression are common in multiple myeloma (MM) patients, underscoring the need for new therapeutic combinations. […] We hypothesized that effective combinations would reduce MYC expression and enhance p16 activity. […] These preclinical data identify potentially useful drug combinations for evaluation in drug-resistant MM and reveal potential mechanisms of combined drug sensitivity.
# Described herein is the primary MIPE qHTS used to cherrypick compounds. Validated compounds were then further tested for potential synergistic activiy.
# [1] Peat TJ, Gaikwad SM, Dubois W, Gyabaah-Kessie N, Zhang S, Gorjifard S, Phyo Z, Andres M, Hughitt VK, Simpson RM, Miller MA, Girvin AT, Taylor A, Williams D, D'Antonio N, Zhang Y, Rajagopalan A, Flietner E, Wilson K, Zhang X, Shinn P, Klumpp-Thomas C, McKnight C, Itkin Z, Chen L, Kazandijian D, Zhang J, Michalowski AM, Simmons JK, Keats J, Thomas CJ, Mock BA. Drug combinations identified by high-throughput screening promote cell cycle transition and upregulate Smad pathways in myeloma. Cancer Lett. 2023 Aug 1;568:216284. doi: 10.1016/j.canlet.2023.216284. Epub 2023 Jun 24. PMID: 37356470; PMCID: PMC10408729.
# SEQUENCE No. (e.g., 1, 2, 3, etc.); […] (e.g., Cells, Incubation, Reagent, etc.); VALUE and DESCRIPTION.
# 1; Cells; 5 uL; white, solid bottom 1536-well Greiner assay plate.
# 2; Compounds; 23 nL; Kalypsis pin tool (Wako USA) equipped with a 1536-well pin head to transfer to the assay plates.
# 3; Incubation; 48 hours; 37C incubation.
# 4; Reagent;5uL; CellTiter Glo (Promega).
# 5; Detector; 425V; Luminescence; Viewlux PerkinElmer.
# NOTES (numbers refer to Sequence numbers above)
# 1. The cell-based screening methods employed in this study were like those previously published. Briefly, the corresponding myeloma cell lines were screened in 1,536-well plates with 500 cells, 5-uL per well for inhibition of cell viability (assessed by measuring ATP levels with CellTiterGlo).
# 2. NCATS MIPE 4.0 library of approved and investigational drugs were added using the Kalypsis pin tool. Wells treated with DMSO only for 100% viability and media only for 0% viability were used as controls.
# 3. The assay plates were covered and incubated for 48 hours in a 37C, 5% CO2 incubator with controlled humidity.
# 4. After 48 hours, CellTilter-GloTM luminescent substrate mix (Promega) reagent was added to the assay plate and plates we incubated for 5 min at room temperature.
# 5. Signal was measured as median relative luminescence units on a ViewLux (PerkinElmer) multiplate reader.
# [1] Heske CM, Davis MI, Baumgart JT, Wilson K, Gormally MV, Chen L, Zhang X, Ceribelli M, Duveau DY, Guha R, Ferrer M, Arnaldez FI, Ji J, Tran HL, Zhang Y, Mendoza A, Helman LJ, Thomas CJ. Matrix Screen Identifies Synergistic Combination of PARP Inhibitors and Nicotinamide Phosphoribosyltransferase (NAMPT) Inhibitors in Ewing Sarcoma. Clin Cancer Res. 2017 Dec 1;23(23):7301-7311. doi: 10.1158/1078-0432.CCR-17-1121. Epub 2017 Sep 12. PMID: 28899971; PMCID: PMC6636827.
# Potency is the fitted concentration of half-maximal effect.
row,Compound,Potency
1,N#CC1(c2ccc(NC(=O)c3cccnc3NCc3ccncc3)cc2)CCCC1,16.6 µM (active)
2,COc1ccc2c(Oc3ccc(NC(=O)c4c(C)n(CC(C)(C)O)n(-c5ccccc5)c4=O)cc3F)ccnc2c1,18.7 µM (active)
3,C=C1C(=O)OC2C=C(C)CCC=C(C)CCC12 (stereo not given),18.7 µM (active)
4,C=C1C(=O)OC(CCCCCCCC)C1C(=O)O (stereo not given),20.9 µM (active)
5,O=C(Nc1cccc(Br)c1)c1cccc(S(=O)(=O)N2CCCCCC2)c1,18.7 µM (active)
6,CO[C@H]1C=CC=C(C)C(=O)NC2=CC(=O)C(NCCN(C)C)=C(C[C@@H](C)C[C@H](OC)[C@@H](O)[C@@H](C)C=C(C)[C@@H]1OC(N)=O)C2=O,0.0662 µM (active)
7,COCCCCC(=NOCCN)c1ccc(C(F)(F)F)cc1,23.5 µM (active)
8,C=C1C(=O)[C@@]23C(CC[C@@H]1[C@H]2O)[C@@]12CO[C@]3(O)[C@@H](O)[C@@H]1C(C)(C)CC[C@@H]2O (stereo not given in full),3.72 µM (active)
9,O=C(O)c1c(Cl)c(Cl)c(Cl)c(Cl)c1-c1c2cc(I)c(=O)c(I)c-2oc2c(I)c(O)c(I)cc12,9.35 µM (active)
10,CC[C@H]1OC(=O)[C@H](C)C(=O)[C@H](C)[C@@H](O[C@H]2O[C@H](C)C[C@H](N(C)C)[C@@H]2O)[C@](C)(OC)C[C@@H](C)C(=O)[C@H](C)[C@H]2N(CCCCn3cnc(-c4cccnc4)c3)C(=O)O[C@]12C,inactive
11,Nc1nc(F)nc2c1ncn2[C@@H]1O[C@H](COP(=O)(O)O)[C@@H](O)[C@H]1O,inactive
12,COc1cccc(-c2cc(=O)c3ccccc3o2)c1N,16.6 µM (active)
13,O=C(O)c1cc(O)c2c(c1)C(=O)c1cccc(O)c1C2=O,inactive
14,CS(=O)c1ccc(-c2nc(-c3ccc(F)cc3)c(-c3ccncc3)[nH]2)cc1 (stereo not given),48.1 µM (active)
15,O=C(NCc1ccncc1)C12C[C@H]3C[C@@H](C1)CC(c1ccc(Cl)cc1)(C3)C2,18.7 µM (active)
16,COCCOC(=O)C1=C(C)NC2=C(C(=O)CC(c3ccccc3OC)C2)C1c1cccc(O)c1 (stereo not given),6.62 µM (active)
17,COc1ccc(-n2c(C)c([N+](=O)[O-])c3ccc(O)cc32)cc1,inactive
18,O=C(O)c1ccc(-c2cc3cccnc3c(-c3ccc4nonc4c3)n2)cc1,20.9 µM (active)
19,CN(C)CCC=C1c2ccccc2COc2ccc(CC(=O)O)cc21,inactive
20,C[N+]1(C)[C@@H]2CC(OC(=O)[C@H](CO)c3ccccc3)C[C@H]1[C@H]1O[C@@H]12 (stereo not given in full),inactive

row,Compound,Potency
1,C[C@]12CC[C@@H]3c4ccc(O)cc4C[C@@H](CCCCCCCCCS(=O)CCCC(F)(F)C(F)(F)F)[C@H]3[C@H]1CC[C@H]2O (stereo not given in full),inactive
2,CC(C)n1nc(-c2ccc3oc(N)nc3c2)c2c(N)ncnc21,0.001 µM (active)
3,CC1(C)CCC[C@@]2(C)[C@@H]1CC[C@@]1(C)OC(=O)C[C@H]21,inactive
4,O=c1c(-c2ccc(O)cc2)coc2cc(OC3O[C@H](CO)[C@H](O)[C@H](O)[C@H]3O)cc(O)c12 (stereo not given in full),7.43 µM (active)
5,CO[C@@H](C(=O)N1Cc2[nH]nc(NC(=O)c3ccc(N4CCN(C)CC4)cc3)c2C1)c1ccccc1,8.33 µM (active)
6,NC(=O)c1ccc2nc(-c3ccc(Oc4ccc(Cl)cc4)cc3)[nH]c2c1,6.62 µM (active)
7,CC(=NNC(=S)N1CCC1)c1ccccn1,0.0037 µM (active)
8,COc1ccc(C2Sc3ccccc3N(CCN(C)C)C(=O)C2OC(C)=O)cc1 (stereo not given),inactive
9,CCc1ccc(C=C2SC(=S)NC2=O)cc1,inactive
10,COc1ccc(-c2oc3c(CC=C(C)C)c(OC4O[C@H](CO)[C@@H](O)[C@H](O)[C@@H]4O)cc(O)c3c(=O)c2OC2O[C@@H](C)[C@H](O)[C@@H](O)[C@@H]2O)cc1 (stereo not given in full),26.4 µM (active)
11,O=c1ccn([C@@H]2O[C@H](CO)[C@H](O)[C@H]2O)c(=O)[nH]1,inactive
12,Cc1nnc(C(C)C)n1C1C[C@H]2CC[C@@H](C1)N2CC[C@H](NC(=O)C1CCC(F)(F)CC1)c1ccccc1 (stereo not given in full),inactive
13,CCS(=O)(=O)N1CC(CC#N)(n2cc(-c3ncnc4[nH]ccc34)cn2)C1,20.9 µM (active)
14,COc1ccc2c(Oc3ccc(NC(=O)c4c(C)n(CC(C)(C)O)n(-c5ccccc5)c4=O)nc3)ccnc2c1,inactive
15,COc1cc2nc(-c3ccc(N4CCN(C)CC4)cc3)nc(NCCN3CCOCC3)c2cc1OC,0.166 µM (active)
16,CCCCCCCCCCCC1=C(O)C(=O)C=C(O)C1=O,3.72 µM (active)
17,CCn1cc(C(=O)O)c(=O)c2ccc(C)nc21,inactive
18,O=c1cc(-c2ccccc2)oc2cc(O)cc(O)c12,inactive
19,NC(=O)c1cccc2[nH]c(-c3ccc([C@H]4CCCN4)cc3F)nc12,14.8 µM (active)
20,CC=C(C)C(=O)O[C@H]1C(C)=C[C@]23C(=O)[C@@H](C=C(CO)[C@@H](O)[C@]12O)[C@H]1[C@@H](C[C@H]3C)C1(C)C,4.18 µM (active)
